BCR signal inh: qHTS Assay to Find Inhibitors of Chronic Active B-Cell Receptor Signaling. ABC-DLBCL IkBa-CBG/CBR reporter, luminescence ratio, 4 h. Potency, µM (top dose mostly 46.1 µM), most hits filed as inhibitors. 0.05% of 340,000 active. AID 493014, 2011; active means well fitted inhibition curve with a large enough effect in the signal ratio, with a control signal flat, not every such curve was filed as active; inconclusive means small, poorly fitted or top-dose-only effect, or effect the other way, or a change in a side signal; the % refers to the signal ratio
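Compounds up to 46 uM were incubated four hours with TMD8 cells whose green CBG68 luciferase is fused to IkappaBalpha; red CBR luminescence normalised the signal, and concentration-effect curves were fitted to fusion, red and ratio data.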
aSyn rescue: qHTS of alpha-syn Inhibitors; 0.14% of 370,000 active; Potency, µM (highest dose often 46.1 µM), most hits filed as activators; Yeast expressing alpha-synuclein, growth rescue, BacTiter-Glo, 24 h; further: nearly all actives have a fitted effect of over 65% in size
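Readout is rescue of growth in alpha-synuclein-expressing yeast, so inhibitors of toxicity appear as activators. Growth after 24 hr at 30 deg C in galactose medium is quantified by luminescence.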
uPA surface inh: qHTS for Inhibitors of Cell Surface uPA Generation. cell surface uPA generation assay, qHTS. Potency, µM (series often up to 38.3 µM), actives largely listed as inhibitors. 0.31% of 330,000 active; active means well fitted inhibition curve with a large enough effect; inconclusive means small, poorly fitted or top-dose-only effect; inactive means no such curve, though single readings can be large or run the other way; tested in mouse RAW 264.7 cells; further: nearly all actives have a fitted effect of over 55% in size
Abeta rescue: qHTS for compounds that reverse cellular toxicity of Amyloid beta (A-beta) peptide in yeast: Primary Screen; yeast expressing A-beta42, growth rescue, OD600, 48 h; response scale: 0% DMSO, 100% iron-clioquinol control; Potency, µM (series often up to 46.1 µM), actives largely listed as activators; 0.063% of 410,000 active; further: nearly all actives have a fitted effect of over 55% in size
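Growth rescue measured by 600 nm absorbance after 48 h yeast culture at 30 C with compound. Values normalized between DMSO and an equimolar ferric chloride plus clioquinol control.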
FUS yeast rescue: qHTS for Suppressors of FUS Proteinopathy: Primary screen using FUS-linked yeast assay | S. cerevisiae FUS-expressing, growth rescue, OD600, 24 h | Potency, µM (top dose mostly 76.6 µM), usual class: activators | 0.24% of 390,000 active | AID 1347120, 2019; further: nearly all actives have a fitted effect of over 55% in size
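Absorbance at 600 nm, taken 24hr after compound addition, measured rescue of FUS-yeast growth at 30C. Induction used 2% galactose with seeding at OD 0.005. Controls: CP55940 from 92uM final, DMSO only.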
TDP43 rescue: qHTS of TDP-43 Inhibitors; 1.8% of 410,000 active; AID 652104, 2013; TDP-43 expressing yeast growth rescue, BacTiter-Glo, 24 h; Potency, µM (series often up to 46.1 µM), hits mostly activators; further: nearly all actives have a fitted effect of over 50% in size
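Galactose-induced TDP-43 yeast, OD600=0.02, compound pinned; 24 hr, 30 deg C; BacTiter-Glo luminescence for growth. Inhibitors of TDP-43 toxicity read as activators.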
Of the large screens only hits and unclear results are named; the others gave an inactive call; ! = repeats disagree. The list is not random: actives were taken first. Their share in the collection is about 2.3%. Unless noted, the call rests on the fitted dose curve; in most records, active means well fitted curve in the direction sought with a large enough effect; inconclusive means small, poorly fitted or top-dose-only effect, or another doubt; inactive means no such curve, though single readings can be large; an effect the other way counts as inactive or inconclusive.

OC(c1ccc(F)c(F)c1)c1nc(-c2ccccc2)cs1 (stereo unspecified)	TDP43 rescue 14.1µM (no result: BCR signal inh, uPA surface inh)
O=C(Nc1ccccc1)O/N=C/c1ccc(F)cc1	BCR signal inh inconclusive, uPA surface inh 7.1µM, TDP43 rescue 10µM
Oc1ccc(NC(=S)Nc2ccc(O)cc2)cc1	none
Cc1cccc(OCC(=O)Nc2ccc(N3CCN(C(=O)c4ccco4)CC3)cc2)c1C	none
COc1cccc2sc(Nc3nnc(-c4cccs4)o3)nc12	BCR signal inh inconclusive
CC(=O)n1nc(-c2ccccc2)cc1-c1ccccc1	TDP43 rescue 12.6µM (no result: BCR signal inh)
CC(=O)Nc1ccccc1NC(=O)COc1cccc2ccccc12	aSyn rescue inconclusive
CC1CCCN(c2ccc([N+](=O)[O-])cc2C(=O)c2ccccc2)C1 (stereo unspecified)	BCR signal inh inconclusive, uPA surface inh 0.16µM
COc1ccc(-c2csc(C(O)c3ccc(F)c(F)c3)n2)cc1 (stereo unspecified)	aSyn rescue 11.2µM, TDP43 rescue inconclusive (no result: BCR signal inh, uPA surface inh)
COc1ccc(-c2cccc(NS(=O)(=O)c3cc(C)c(Cl)cc3C)c2)nn1	FUS yeast rescue inconclusive, TDP43 rescue 17.8µM (no result: BCR signal inh, aSyn rescue, uPA surface inh)
O=C(Nc1cccc(C(F)(F)F)c1)C1Cc2c(-c3ccc(Cl)cc3)ccnc2O1 (stereo unspecified)	aSyn rescue inconclusive, TDP43 rescue 20µM (no result: BCR signal inh, uPA surface inh)
Cc1ccc(-c2nc3c4c(-c5ccccc5)c(-c5ccccc5)oc4ncn3n2)cc1	none (no result: BCR signal inh, aSyn rescue, uPA surface inh)
COC(=O)c1ccc2nc(-c3ccccc3)c(Cc3ccccc3OC)n2c1	TDP43 rescue 35µM (no result: BCR signal inh, uPA surface inh)
Fc1ccccc1NC(=S)Nc1ccc(Br)cc1	TDP43 rescue 13µM
c1ccc(CSc2nnc(-c3ccco3)o2)cc1	BCR signal inh inconclusive
CC(=O)c1ccc(N2CCC(c3cc(-c4ccc(Cl)cc4)n[nH]3)CC2)c([N+](=O)[O-])c1	BCR signal inh inconclusive, TDP43 rescue 16µM
CC1(C(=O)NS(=O)(=O)c2ccccc2Cl)CCN1C(=O)C1(c2ccc(Cl)cc2)CCC1 (stereo unspecified)	TDP43 rescue 13µM (no result: BCR signal inh, uPA surface inh)
CC(=O)c1cccc(-c2ccnc3c2CC(C(=O)Nc2ccc(Cl)cc2)O3)c1 (stereo unspecified)	FUS yeast rescue inconclusive (no result: BCR signal inh, uPA surface inh)
Cc1nn(CC(=O)O)c(C)c1N	none
O=C(O)c1ccc(CSc2nnc(-c3ccco3)o2)cc1	BCR signal inh 18µM
O=C(Cc1c(F)c(F)c(F)c(F)c1F)Nc1nc(-c2ccccc2)cs1	TDP43 rescue 20µM
COc1ccc(-c2nc(-c3ccc(O)cc3O)cs2)cc1OC	TDP43 rescue 18µM
COc1ccc(Cl)cc1NC(=O)CN(C)CC(=O)Nc1cc(OC)c(OC)c(OC)c1	uPA surface inh 3.55µM
COc1cccc(N2[C@@H](CC(C)=O)c3ccc(/C=C/C(C)=O)cc3S2(=O)=O)c1	uPA surface inh 3.2µM (no result: BCR signal inh)
Cc1cc(OCc2cc(C(=O)N(C)Cc3nonc3C)no2)cc(C)c1Cl	Abeta rescue 14.1µM, TDP43 rescue inconclusive
CCCn1c(NC(=O)c2ccccc2Br)nc2ccccc21	TDP43 rescue 16µM
Fc1c(F)c(C(F)(F)F)c(F)c(F)c1N/N=C\c1cccs1	BCR signal inh inconclusive, TDP43 rescue inconclusive
CCCCC/C=C/C1=CC(=O)C[C@H](c2ccc(OC)c(OC)c2)C1	aSyn rescue inconclusive, FUS yeast rescue inconclusive, TDP43 rescue 35.5µM
CN(CCc1ccccc1)C(=O)c1ccc(NC(=O)Cc2cccc(NC(=O)C3CCN(C(=O)C4CCCC4)CC3)c2)cc1	FUS yeast rescue inconclusive, TDP43 rescue inconclusive (no result: BCR signal inh)
c1ccc(CCCc2nc(-c3cccnc3)no2)cc1	BCR signal inh inconclusive, TDP43 rescue 8.9µM
CC12CCC(O)CC1=CCC1C2CCC2(C)C1CCC21CCC(=O)O1 (stereo unspecified)	none (no result: FUS yeast rescue)
Cc1cccc(C(=O)N2CCC(n3nnc4cc(F)ccc43)CC2)c1	TDP43 rescue 22.4µM
Cc1nc(-c2ccccc2)sc1C(=O)/C=C/c1ccc(Cl)cc1	BCR signal inh inconclusive
Oc1c(Cl)cc(Cl)cc1/C=N/NC(=S)NC1CC2C=CC1C2 (stereo unspecified)	BCR signal inh inconclusive, Abeta rescue inconclusive
Cc1ccccc1OCC(=O)N/N=C/c1cc2ccccc2nc1Cl	BCR signal inh inconclusive
CCc1ccccc1NC(=O)CSc1nnc2ccc3ccccc3n12	TDP43 rescue inconclusive (no result: BCR signal inh, aSyn rescue, uPA surface inh)
Brc1ccc(CNCCCSc2ncccn2)cc1	uPA surface inh inconclusive
Cc1cc(C)nc(SCCCNCc2ccc(Br)cc2)n1	uPA surface inh inconclusive
COc1ccc(-c2n[nH]c(=S)n2-c2ccccc2C)cc1	TDP43 rescue inconclusive
O=C(COc1ccc(Br)cc1)N1CCN(c2ccc([N+](=O)[O-])c(N3CCCCC3)c2)CC1	TDP43 rescue 8.91µM
O=C1CC(c2ccccc2)n2nc(NC(=O)c3ccccn3)nc2N1 (stereo unspecified)	none
CCN1C(=O)/C(=C\c2ccncc2)SC1=Nc1ccc(C)c(C)c1	TDP43 rescue 14µM (no result: FUS yeast rescue)
O=C(Nc1cccc(C(F)(F)F)c1)C1Cc2c(-c3ccccc3)ccnc2O1 (stereo unspecified)	aSyn rescue inconclusive, Abeta rescue inconclusive, TDP43 rescue 35.5µM (no result: BCR signal inh, uPA surface inh)
Cc1ccc(Cl)cc1N1CCN(C(=O)c2cnc(N3CCOCC3)c3ccccc23)CC1	FUS yeast rescue 16µM, TDP43 rescue 22µM (no result: BCR signal inh, aSyn rescue, uPA surface inh)
COc1cc(/C=C2/C(=O)ON=C2C)cc(Cl)c1O	BCR signal inh inconclusive, Abeta rescue inconclusive
Clc1ccc(-c2csc(N/N=C/c3cccnc3)n2)c(Cl)c1	FUS yeast rescue inconclusive, TDP43 rescue 13µM
O=C(NCCO)c1ccc2c3n(nc2c1)-c1ccccc1CO3	BCR signal inh inconclusive, uPA surface inh 2.8µM
COc1cccc(-c2nnc(-c3ccco3)o2)c1	BCR signal inh inconclusive, TDP43 rescue 15.8µM
COC(=O)C1=NN(C(=O)c2ccc(Cl)cc2)C(O)(c2ccccc2)C1 (stereo unspecified)	BCR signal inh inconclusive, aSyn rescue 20µM
CCOc1ccc(NC(=O)C2CCN(S(=O)(=O)c3ccc4c(c3)oc(=O)n4C)CC2)cc1	none (no result: BCR signal inh, aSyn rescue, uPA surface inh)
COc1ccc(/C=N/NC(=O)c2ccn[nH]2)cc1COc1ccc(F)cc1	TDP43 rescue inconclusive
COc1cc2ccccc2cc1C(=O)Nc1ccc(Cc2ccncc2)cc1	BCR signal inh inconclusive
Cc1cccc(OCCCC(=O)NNC(=O)c2ccccn2)c1	BCR signal inh inconclusive, aSyn rescue inconclusive, uPA surface inh inconclusive, Abeta rescue inconclusive, TDP43 rescue 22µM
CCCn1c(NC(=O)c2ccc(Br)cc2)nc2ccccc21	BCR signal inh inconclusive (no result: uPA surface inh)
COc1cc(NC(=O)C2CCN(S(=O)(=O)c3cccs3)CC2)cc(OC)c1	none
CCCn1nnc(NC(=O)c2ccc(-c3cc(Cl)ccc3Cl)o2)n1	none
COc1ccc(C(=O)/C=C2/C(=O)Nc3ccccc32)cc1	uPA surface inh inconclusive, TDP43 rescue 2.82µM

Compound activity deposited in PubChem BioAssay by National Center for Advancing Translational Sciences (NCATS).
